Source: PubChem BioAssay
Compounds with a hit are over-represented: about 1.2% of the library has one in this group of screens.
mIDH1 inhibitor – human IDH1 R132H inhibition. Potency, µM (series often up to 76.6 µM), for inactives: at the highest dose activity change, negative = inhibition, actives largely listed as inhibitors. IDH1-R132H enzyme, NADPH consumption, diaphorase/resazurin fluorescence. AID 602179. hit rate 0.093% among 390,000; further: potency means the concentration at half of the fitted maximal effect; on the % scale 0 is the no-effect control and ±100 the full control effect; nearly all actives have a fitted effect of over 65% in size
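IDH1-R132H (0.5 ug/mL) preincubated 30 min with compound, then NADPH (0.016 mM) and alpha-KG (2 mM) added; 80 min at RT, pH 7.5. Remaining NADPH coupled via diaphorase/resazurin to fluorescence (540/590 nm); concentration-response curves normalized to no-enzyme control.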
Apoferritin bind – binds horse apoferritin like a general anesthetic | apoferritin/1-aminoanthracene competitive binding, fluorescence | Potency, µM (doses to about 77.5 µM), inactives show at the highest dose activity change, negative = displacement, most hits filed as inhibitors | hit rate 0.074% among 350,000 | P02791 | AID 485281; further: potency means the concentration at half of the fitted maximal effect; on the % scale 0 is the no-effect control and ±100 the full control effect; nearly all actives have a fitted effect of over 20% in size
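Read-out: endpoint 1-AMA fluorescence, excitation 380 nm and emission 535 nm, after compounds sit 10 min at room temperature with 10 uM horse-spleen apoferritin in 50% saturated 1-AMA/PBS. Values come from four-parameter Hill fits.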
KCNH2 3.1 inh – inhibitors of human KCNH2 3.1 potassium channel isoform | U2OS KCNH2 3.1, thallium flux FluxOr; active compounds read low | activity change, % (tested at about 1.8 µM) | hit rate 0.95% among 340,000;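 active means maximum activity change below -70%; inconclusive means maximum activity change from -70% to -50%; inactive means maximum activity change above -50%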;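 further: thallium influx rate constant from kinetic fluorescence after stimulation buffer; on the % scale 0 is the no-effect control and ±100 the full control effect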
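Kinetic fluorescence (2 min after stimulation buffer) measures Tl+ influx through KCNH2 3.1 expressed by viral transduction in U2OS cells; the rate constant is normalized against DMSO controls serving as positive and negative references.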
S-ASM inh – blocks human secretory acid sphingomyelinase. Potency, µM (titrated, usually from 57.5 µM), inactives show top-dose activity change, negative = inhibition, usual class: inhibitors. placental ASM, HMU-PC fluorogenic substrate, 60 min. hit rate 0.006% among 340,000. P17405; further: potency means the concentration at half of the fitted maximal effect
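Steps: dispense placental human ASM, pin compound, wait 10 min at room temperature, add HMU-PC0 substrate at 9 uM final, incubate 60 min at 37 °C, add stop solution raising pH to 10, read fluorescence.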
KCNH2 WT inh – inhibitors of human wildtype KCNH2 potassium channel | AID 720551 | U2OS, BacMam KCNH2, thallium flux FluxOr; active compounds read low | activity change, % at 1.84 µM | Q12809 | hit rate 0.37% among 340,000;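 active means maximum activity change below -70%; inconclusive means maximum activity change between -70% and -50%; inactive means maximum activity change above -50%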; further: on the % scale 0 is the no-effect control and ±100 the full control effect
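U2OS cells transduced with wild-type KCNH2 virus are loaded with FluxOr dye for 45 min, and thallium flux is measured in kinetic reads before and after stimulation buffer. Rate constants are normalized to DMSO controls.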
IDH1 autofl – interferes with resorufin fluorescence in IDH1 counter-screen; 750 tested, under 10 active; shares compounds with mIDH1 inhibitor; Resorufin detection reagent fluorescence interference, cell-free; inhibition of signal, % at 51.2 µM;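 further: 0% = wells with normal resorufin and full inhibition = wells lacking resorufin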
WT IDH1 inh – wild-type IDH1 (human) inhibition counterscreen | AID 623995 | WT IDH1 enzyme, NADPH diaphorase/resazurin fluorescence | Potency, µM (top dose mostly 115 µM), for the others: at the top dose activity change, negative = inhibition, actives largely listed as inhibitors | hit rate 9% among 750 | shares compounds with mIDH1 inhibitor;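 further: potency means the concentration at half of the fitted maximal effect; 0% = full WT IDH1 enzyme control and full inhibition = no enzyme wells; nearly all actives have a fitted effect of over 55% in size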
IDH1 R132H conf – inhibits human mutant IDH1 enzyme in cherrypick confirmation; shares compounds with mIDH1 inhibitor; IDH1 R132H enzyme, NADPH diaphorase/resazurin fluorescence; Potency, µM (highest dose often 76.6 µM), for inactives: top-dose activity change, negative = inhibition, hits mostly inhibitors; hit rate 83% among 750; further: potency means the concentration at half of the fitted maximal effect; nearly all actives have a fitted effect of over 50% in size
* marks the source's active call; other numbers are inactive results; i = inactive; ? = inconclusive; . = no result given; [ ] = dose if it differs, or a comment. Unless noted, the call rests on the fitted dose curve; in most records, active means well fitted curve in the direction sought with a large enough effect; inconclusive means small, poorly fitted or top-dose-only effect, or another doubt; inactive means no such curve, though single readings can be large; an effect the other way counts as inactive or inconclusive.

SMILES | mIDH1 inhibitor | Apoferritin bind | KCNH2 3.1 inh | S-ASM inh | KCNH2 WT inh | IDH1 autofl | WT IDH1 inh | IDH1 R132H conf
CCc1nn2c(=O)cc(COC(=O)c3ccccc3NC(=O)COc3ccc(C)c(C)c3)nc2s1 | -3% | -3% | . | . | . | . | . | .
COc1ccc(Cl)cc1N(C(=O)c1ccco1)C(C(=O)NC1CCCC1)c1cccnc1 (centres undefined) | ? | -7% | 1 | 8% | 26 | 2 | -2% | ?
CNC(=O)NC(=O)C(C)OC(=O)c1cc2c(s1)CCCCC2 (centres undefined) | 9% | 3% | -98* | -1% | -5 | . | . | .
CCN(CC)C(=O)c1sc2c(c1C)c(=O)n(-c1ccc(C)c(C)c1)c(=O)n2Cc1cccc(Cl)c1 | ? | -3% | . | . | . | -10 | -2% | 13µM*
COCC1C2CC[C@H]3C(OCc4ccc(F)cc4C(F)(F)F)OC[C@]4(C)[C@H]3C2=C(CN4C(=O)OC(C)(C)C)[C@H](C)C1COC (some centres undefined) | . | -21% | . | . | . | . | . | .
Cc1cc(C)cc(NC(=O)CSc2c(C(C)C)cnc3c2c(=O)n(C)c(=O)n3C)c1 | ? | 3% | . | . | . | -8 | -12% | -7%
N#C/C(=C\c1ccccc1OCc1ccc(C(=O)O)cc1)C(=O)Nc1ccc(O)cc1 | ? | -14% | 17 | -4% | -3 | 0 | -26% | 40µM*
Cc1ccccc1N1CCN(S(=O)(=O)c2nnc(NC(=O)c3ccc(C(C)C)cc3)s2)CC1 | 0% | -9% | . | . | . | . | . | .
CC(C)(C)[C@@H]1C=C(C(=O)Nc2ccccc2)O[C@H](OCc2ccc(CO)cc2)C1 | 45µM* | -9% | 4 | -3% | -10 | -7 | -5% | 25µM*
Cc1ccc(CNc2ncnc3ccc(-c4c(C)noc4C)cc23)cc1 | . | -8% | . | . | . | . | . | .
COc1ccc(Cl)cc1NC(=O)COC(=O)CC(C)(C)CC1=NS(=O)(=O)c2ccccc2N1 | 46% | 0% | . | . | . | . | . | .
CCCC(=O)C1=C(c2cccc(OC)c2)N(C(=O)CCC)n2c(C)nnc2S1 | 45µM* | 1% | . | . | . | -7 | 170% | 45µM*
COc1ccccc1N(C(=O)c1snc(C(N)=O)c1N)C(C(=O)NC1CCCCC1)c1cccc(OC)c1OC (centres undefined) | ? | -5% | 4 | i | -10 | 3 | -1% | ?
O=C(NCCC(=O)N1CCN(c2ccccc2O)CC1)c1ccc(Br)cc1 | 2% | . | 3 | -5% | 3 | . | . | .
CCCCOC(=O)c1ccc(NS(=O)(=O)c2c(C)nc3scc(C)n3c2=O)cc1 | -3% | ? | . | . | . | . | . | .
COc1cc2c(-c3ccc(O)cc3)nc3c(c(C)nn3-c3ccccc3)c2cc1OC | ? | 7% | 8 | 246% | 7 | 2 | 7% | 11µM*
COc1ccccc1CNC(=O)C(=O)NCCC1CCCCN1S(=O)(=O)c1cccs1 (centres undefined) | 3% | . | -2 | 2% | 9 | . | . | .
CC(C)(C)n1nnnc1C(c1cccs1)N(Cc1cccnc1)Cc1ccccc1Cl (centres undefined) | ? | 11% | -3 | 2% | 1 | 3 | 1% | 20µM*
CCCc1nnc(N2C(=O)c3oc4ccc(F)cc4c(=O)c3C2c2ccc(C(=O)OC)cc2)s1 (centres undefined) | 10% | -4% | . | . | . | . | . | .
CCOC(=O)c1ccc(N2C(=O)c3n[nH]c(C)c3C2c2ccccc2OC)cc1 (centres undefined) | ? | -13% | . | . | . | -6 | -2% | 35µM*
Cc1ccc(S(=O)(=O)/N=C(/NC(=S)Nc2ccccc2)c2ccccc2)cc1 | 4% | -6% | -4 | -5% | -3 | . | . | .
COc1ccc(CN(CCC(c2ccccc2)c2ccc(OC(C)C)cc2)C(=O)CCl)cc1OC (centres undefined) | ? | 66% | -11 | -14% | 39 | -7 | -17% | 7.9µM*
Cn1cccc1C(C(=O)NC1CCCCC1)N(C(=O)Cc1cccs1)c1ccc2c(c1)OCO2 (centres undefined) | ? | -16% | 13 | 2% | 5 | 7 | 0% | 11µM*
O=C1CCCC2=C1C(c1ccc(O)c(Br)c1)C1=C(CCCC1=O)N2c1ccccc1 | ? | 9% | 15 | 28% | -3 | 6 | 11% | ?
CC(=O)C1=C(c2ccccc2)N(C(C)=O)n2c(C)nnc2S1 | 29µM* | -13% | 46 | -1% | 5 | -6 | -130% | 6.3µM*
SMILES | mIDH1 inhibitor | Apoferritin bind | KCNH2 3.1 inh | S-ASM inh | KCNH2 WT inh | IDH1 autofl | WT IDH1 inh | IDH1 R132H conf
Cc1ccc2occ(CC(=O)Nc3c(C(=O)Nc4ccc(Cl)cc4)oc4ccccc34)c2c1 | -5% | 1% | . | . | . | . | . | .
CCN1C(=O)/C(=C\C=C\c2ccccc2[N+](=O)[O-])SC1=S | 6% | -12% | -14 | -10% | -6 | . | . | .
Cc1ncc(CO)c2c1Oc1nc(-c3ccccc3F)nc(SCC(=O)N(C)c3ccccc3)c1C2 | 52µM* | ? | -15 | 1% | -6 | -1 | 10% | ?
Cc1c(CCC(C)C)c(-n2ccnc2C)n2c(nc3ccccc32)c1C#N | ? | -1% | -10 | 4% | -10 | -4 | 10% | ?
CCN(Cc1ccc(OC)c(COC)c1)CC1CCCN(CCc2cccc(F)c2)C1 (centres undefined) | 6% | -10% | -72* | 4% | 50 | . | . | .
O=C(/C=C/c1ccccc1)N1CCCC1CO (centres undefined) | . | -8%[15.3 µM] | . | . | . | . | . | .
Cc1c(C(=O)Nc2cccc(C#N)c2)sc2nc3n(c(=O)c12)CCCCC3 | -6% | 56% | . | . | . | . | . | .
CC(C)CNc1nnnc2c1sc1nc(N3CCOCC3)c3c(c12)CC(C)(C)SC3 | ? | ? | -10 | ? | 4 | 10 | ? | ?
Cc1ccc(N2C(=O)CCSC23C(=O)N(Cc2ccccc2)c2ccccc23)cc1 (centres undefined) | ? | -8% | . | . | . | -5 | -17% | 45µM*
CN(Cc1cc(Br)cc(Br)c1N)C1CCCCC1 | . | -19% | . | . | . | . | . | .
CCn1c(=O)c2cc(C(=O)N(C)c3ccccc3F)sc2c2ccccc21 | ? | -14% | 22 | -17% | 3 | -7 | -1% | 28µM*
